# Data taken from paper PMC5700166.
# Target: T1, GST-Nv-NF-kB (Ser allele) (Nematostella vectensis, UniProt A7UNT2 2-411)
# T1 sequence: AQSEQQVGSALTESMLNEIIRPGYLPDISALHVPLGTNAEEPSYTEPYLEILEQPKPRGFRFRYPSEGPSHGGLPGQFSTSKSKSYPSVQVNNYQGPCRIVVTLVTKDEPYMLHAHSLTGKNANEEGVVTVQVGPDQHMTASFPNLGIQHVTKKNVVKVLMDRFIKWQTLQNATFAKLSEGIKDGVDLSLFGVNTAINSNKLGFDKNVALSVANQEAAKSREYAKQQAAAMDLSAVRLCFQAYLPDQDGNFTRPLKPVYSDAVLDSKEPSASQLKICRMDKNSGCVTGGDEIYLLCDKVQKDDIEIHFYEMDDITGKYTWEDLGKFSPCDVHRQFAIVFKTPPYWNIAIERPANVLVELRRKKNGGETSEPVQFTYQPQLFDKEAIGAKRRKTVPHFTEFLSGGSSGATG
# Assay: protein-binding microarray (PBM); PBM: ~300 nM protein, 6 mM HEPES pH 7.8, 80 mM KCl, 0.5 mM EDTA, 0.5 mM EGTA, 6% glycerol, 35 ng/ul poly-dIdC, 1% milk, 1 h, room temperature; Ap Aiptasia and Nv Nematostella (sea anemones) / Co Capsaspora / Aq Amphimedon (sponge) / Dm Drosophila / Hu human; RHD is the Rel homology domain; high values mean tight binding
# Details: dsDNA, one strand shown
row,Sequence,binding signal [z-score]
1,CCGATTAACATCACCCTCGAGGGTGATGTTAATCGGGTCTTGATTCGCTTGACGCTGCTG,1.78
2,CCGATTAACATCAAGGGGGGGACTGATGTTAATCGGGTCTTGATTCGCTTGACGCTGCTG,4.24
3,CCGATTAACATCAGGGGGGGTAATGATGTTAATCGGGTCTTGATTCGCTTGACGCTGCTG,3.94
4,CCGATTAACATCAATTCCCCCCGTGATGTTAATCGGGTCTTGATTCGCTTGACGCTGCTG,6.61
5,CCGATTAACATCACCCGGGTAAATGATGTTAATCGGGTCTTGATTCGCTTGACGCTGCTG,1.15
6,CCGATTAACATCACGGAAATACCTGATGTTAATCGGGTCTTGATTCGCTTGACGCTGCTG,1.39
7,CCGATTAACATCACGGAAACACCTGATGTTAATCGGGTCTTGATTCGCTTGACGCTGCTG,1.16
8,CCGATTAACATCAAATCCCCCCCTGATGTTAATCGGGTCTTGATTCGCTTGACGCTGCTG,9
9,CCGATTAACATCAGGGGTAGAACTGATGTTAATCGGGTCTTGATTCGCTTGACGCTGCTG,1.11

# Target: T2, GST-Co-NF-kB (Capsaspora owczarzaki, UniProt F1ARL5 200-546)
# T2 sequence: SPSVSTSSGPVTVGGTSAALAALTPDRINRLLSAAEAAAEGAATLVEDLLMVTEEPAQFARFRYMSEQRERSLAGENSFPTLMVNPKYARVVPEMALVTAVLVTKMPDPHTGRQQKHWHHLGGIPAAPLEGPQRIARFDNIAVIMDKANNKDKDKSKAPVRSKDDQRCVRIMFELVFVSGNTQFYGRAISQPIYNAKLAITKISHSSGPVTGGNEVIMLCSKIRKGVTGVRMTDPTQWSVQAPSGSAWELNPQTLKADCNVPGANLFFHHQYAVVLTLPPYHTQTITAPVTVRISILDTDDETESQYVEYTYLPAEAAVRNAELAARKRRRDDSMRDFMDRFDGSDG
# Assay: as above
# Details: dsDNA, one strand shown
row,Sequence,binding signal [z-score]
1,CCGATTAACATCAGGGCTCCCCCTGATGTTAATCGGGTCTTGATTCGCTTGACGCTGCTG,4.76
2,CCGATTAACATCAAACGTTCCCCTGATGTTAATCGGGTCTTGATTCGCTTGACGCTGCTG,6.66
3,CCGATTAACATCAGAAGACCCCCTGATGTTAATCGGGTCTTGATTCGCTTGACGCTGCTG,1.79
4,CCGATTAACATCACCCTCGAGGGTGATGTTAATCGGGTCTTGATTCGCTTGACGCTGCTG,1.1
5,CCGATTAACATCAAAAAAACCCTTGATGTTAATCGGGTCTTGATTCGCTTGACGCTGCTG,1.11
6,CCGATTAACATCAGGAGATCCCCTGATGTTAATCGGGTCTTGATTCGCTTGACGCTGCTG,2.55
7,CCGATTAACATCAAGGGGGGGACTGATGTTAATCGGGTCTTGATTCGCTTGACGCTGCTG,5.71
8,CCGATTAACATCAAAATACCCCTTGATGTTAATCGGGTCTTGATTCGCTTGACGCTGCTG,4.02
9,CCGATTAACATCACTAAACCCCCTGATGTTAATCGGGTCTTGATTCGCTTGACGCTGCTG,3.32
10,CCGATTAACATCAGGGGGGGTAATGATGTTAATCGGGTCTTGATTCGCTTGACGCTGCTG,6.38
11,CCGATTAACATCAGCCCCGGTGTTGATGTTAATCGGGTCTTGATTCGCTTGACGCTGCTG,1.61
12,CCGATTAACATCAGGGGGGGACATGATGTTAATCGGGTCTTGATTCGCTTGACGCTGCTG,7.08
13,CCGATTAACATCAATTCCCCCCGTGATGTTAATCGGGTCTTGATTCGCTTGACGCTGCTG,8.8
14,CCGATTAACATCACCCGGGTAAATGATGTTAATCGGGTCTTGATTCGCTTGACGCTGCTG,2.41
15,CCGATTAACATCAAGGGACTTCCTGATGTTAATCGGGTCTTGATTCGCTTGACGCTGCTG,1.07
16,CCGATTAACATCAGAAATTACCCTGATGTTAATCGGGTCTTGATTCGCTTGACGCTGCTG,2.87
17,CCGATTAACATCAGGCCTTCCCCTGATGTTAATCGGGTCTTGATTCGCTTGACGCTGCTG,2.84
18,CCGATTAACATCAAATCCCCCCCTGATGTTAATCGGGTCTTGATTCGCTTGACGCTGCTG,9.25
19,CCGATTAACATCAAAACACCCCCTGATGTTAATCGGGTCTTGATTCGCTTGACGCTGCTG,5.54
20,CCGATTAACATCAGGGGTAGAACTGATGTTAATCGGGTCTTGATTCGCTTGACGCTGCTG,5.07

# Target: T3, GST-Dm-Relish (Drosophila melanogaster, UniProt Q94527 99-473)
# T3 sequence: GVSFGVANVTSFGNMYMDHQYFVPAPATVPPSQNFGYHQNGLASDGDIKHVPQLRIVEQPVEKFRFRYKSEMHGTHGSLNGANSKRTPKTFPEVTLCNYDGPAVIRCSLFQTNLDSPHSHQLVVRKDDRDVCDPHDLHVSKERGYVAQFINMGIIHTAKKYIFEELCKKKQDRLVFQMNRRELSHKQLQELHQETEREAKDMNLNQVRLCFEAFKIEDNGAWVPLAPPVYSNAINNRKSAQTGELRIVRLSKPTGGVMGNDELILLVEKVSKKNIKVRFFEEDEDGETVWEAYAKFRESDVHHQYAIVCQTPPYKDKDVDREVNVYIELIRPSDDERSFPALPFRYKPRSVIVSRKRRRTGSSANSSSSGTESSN
# Assay: as above
# Details: dsDNA, one strand shown
row,Sequence,binding signal [z-score]
1,CCGATTAACATCAAAAAATCACCTGATGTTAATCGGGTCTTGATTCGCTTGACGCTGCTG,8.12
2,CCGATTAACATCAGGGCTCCCCCTGATGTTAATCGGGTCTTGATTCGCTTGACGCTGCTG,7.28
3,CCGATTAACATCAAACGTTCCCCTGATGTTAATCGGGTCTTGATTCGCTTGACGCTGCTG,3.29
4,CCGATTAACATCAGAAGACCCCCTGATGTTAATCGGGTCTTGATTCGCTTGACGCTGCTG,4.9
5,CCGATTAACATCAGGTGTTTCCATGATGTTAATCGGGTCTTGATTCGCTTGACGCTGCTG,2.26
6,CCGATTAACATCACCCTCGAGGGTGATGTTAATCGGGTCTTGATTCGCTTGACGCTGCTG,1.08
7,CCGATTAACATCAGGAAAGGCCCTGATGTTAATCGGGTCTTGATTCGCTTGACGCTGCTG,5.48
8,CCGATTAACATCAGAAAATCACCTGATGTTAATCGGGTCTTGATTCGCTTGACGCTGCTG,6.91
9,CCGATTAACATCACGGGAAGCCCTGATGTTAATCGGGTCTTGATTCGCTTGACGCTGCTG,7.08
10,CCGATTAACATCAGGGGCTTCCATGATGTTAATCGGGTCTTGATTCGCTTGACGCTGCTG,6.97
11,CCGATTAACATCAAAAAAACCCTTGATGTTAATCGGGTCTTGATTCGCTTGACGCTGCTG,6.8
12,CCGATTAACATCAGGAGATCCCCTGATGTTAATCGGGTCTTGATTCGCTTGACGCTGCTG,8.66
13,CCGATTAACATCAGGACTGCCCCTGATGTTAATCGGGTCTTGATTCGCTTGACGCTGCTG,3.18
14,CCGATTAACATCAAGGGGGGGACTGATGTTAATCGGGTCTTGATTCGCTTGACGCTGCTG,4.41
15,CCGATTAACATCAAAATACCCCTTGATGTTAATCGGGTCTTGATTCGCTTGACGCTGCTG,5.65
16,CCGATTAACATCACTAAACCCCCTGATGTTAATCGGGTCTTGATTCGCTTGACGCTGCTG,7.51
17,CCGATTAACATCAGATAAACCCCTGATGTTAATCGGGTCTTGATTCGCTTGACGCTGCTG,5.22
18,CCGATTAACATCAGGGGGGGTAATGATGTTAATCGGGTCTTGATTCGCTTGACGCTGCTG,4.83
19,CCGATTAACATCAGGGCCTTTTGTGATGTTAATCGGGTCTTGATTCGCTTGACGCTGCTG,5.05

row,Sequence,binding signal [z-score]
1,CCGATTAACATCACGGGCTTCCCTGATGTTAATCGGGTCTTGATTCGCTTGACGCTGCTG,7.65
2,CCGATTAACATCAGAAAAACACCTGATGTTAATCGGGTCTTGATTCGCTTGACGCTGCTG,3.66
3,CCGATTAACATCAGGGGGGGACATGATGTTAATCGGGTCTTGATTCGCTTGACGCTGCTG,3.75
4,CCGATTAACATCAGGCGAACCCCTGATGTTAATCGGGTCTTGATTCGCTTGACGCTGCTG,1.37
5,CCGATTAACATCACGGTGTTTCCTGATGTTAATCGGGTCTTGATTCGCTTGACGCTGCTG,2.06
6,CCGATTAACATCAGGGAGTGCCCTGATGTTAATCGGGTCTTGATTCGCTTGACGCTGCTG,3.85
7,CCGATTAACATCAATTCCCCCCGTGATGTTAATCGGGTCTTGATTCGCTTGACGCTGCTG,5.54
8,CCGATTAACATCAGGACCTTCCCTGATGTTAATCGGGTCTTGATTCGCTTGACGCTGCTG,1.9
9,CCGATTAACATCACGGAAATACCTGATGTTAATCGGGTCTTGATTCGCTTGACGCTGCTG,2.56
10,CCGATTAACATCAGGAAGATCCCTGATGTTAATCGGGTCTTGATTCGCTTGACGCTGCTG,2.71
11,CCGATTAACATCAAGGGACTTCCTGATGTTAATCGGGTCTTGATTCGCTTGACGCTGCTG,7.2
12,CCGATTAACATCAAAAAAACACCTGATGTTAATCGGGTCTTGATTCGCTTGACGCTGCTG,4.97
13,CCGATTAACATCAGGACATACCCTGATGTTAATCGGGTCTTGATTCGCTTGACGCTGCTG,2.79
14,CCGATTAACATCAGAAATTACCCTGATGTTAATCGGGTCTTGATTCGCTTGACGCTGCTG,4.39
15,CCGATTAACATCACGGAAACACCTGATGTTAATCGGGTCTTGATTCGCTTGACGCTGCTG,1.78
16,CCGATTAACATCAGGCCTTCCCCTGATGTTAATCGGGTCTTGATTCGCTTGACGCTGCTG,9.6
17,CCGATTAACATCAAATCCCCCCCTGATGTTAATCGGGTCTTGATTCGCTTGACGCTGCTG,7.98
18,CCGATTAACATCAAAACACCCCCTGATGTTAATCGGGTCTTGATTCGCTTGACGCTGCTG,6.95
